What all share (assay): NCI-60 one-dose screen, 48 h (100 = growth as untreated, 0 = no growth, -100 = all killed)
What all share (conditions): 10 µM

For assay [1], the system named is HCT-15 colon.
In assay [2] the test system is HT29 colon.
For assay [3], the system named is SNB-75 CNS.
Assay [4] has as its system SNB-19 CNS.
The subject of assay [5] is U251 CNS.
Assay [6] concerns PC-3 prostate.
For assay [7], the system named is SK-MEL-5 melanoma.
In assay [8] the test system is UACC-62 melanoma.
The test system of assay [9] is LOX IMVI melanoma.
For assay [10], the system named is SK-MEL-28 melanoma.
The subject of assay [11] is SK-MEL-2 melanoma.
In assay [12] the test system is EKVX NSCLC.
In assay [13] the test system is SN12C renal.
Assay [14] deals with UO-31 renal.
In assay [15] the test system is TK-10 renal.
The subject of assay [16] is ACHN renal.
The test system of assay [17] is CAKI-1 renal.
Assay [18] deals with A498 renal.
Assay [19] deals with CCRF-CEM leukemia.
The subject of assay [20] is MOLT-4 leukemia.

Structures are written as SMILES. Compounds without any hit were thinned out: in the full panel of roughly 83,000, 20% have a hit.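 Results are percent growth after 48 hours of single-concentration exposure. 100 means growth as in untreated cells, lower positive values show inhibition; negative values down to -100 show cell death.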 Unmarked numbers belong to inactive results. Calls of active or inactive are those of the source. The calls were made as follows: active = growth percent below 10; inactive = the rest.

Turning to `O=C(CSc1nnc(-c2c[nH]c3ccccc23)n1-c1ccccc1)Nc1ccc(C(=O)/C=C/c2cccc([N+](=O)[O-])c2)cc1`, the growth in assay [1] was 84.1%; in [2], 101%; in assay [3], 99.8%; in [4], 86.5%; in assay [5], 92.5%; in assay [6], 87%. Also, the growth is 91.3% in assay [7]; 76.5% in assay [8]; 75.6% in [9]; 102% in assay [10]; 101% in [11]; 83.9% in [12]. Besides, the growth in [13] is 104%; in assay [14], 42.9%; in [15], 115%; in assay [16], 74.3%; in [17], 83.7%; in assay [18], 95.7%. Moreover, the growth in assay [19] is 96.1%; in assay [20] it was 78%.
For `CCOC(=O)C1=C(N)N(c2ccc(Cl)cc2)C2=C(C(=O)CC(C)(C)C2)C1c1ccc(N2CCOCC2)cc1` (stereo not drawn), the growth was 92.5% in assay [1]; 104% in assay [2]; 109% in assay [3]; 91.2% in assay [4]; 88.2% in assay [5]; 92% in assay [6]. Also, the growth is 80.3% in assay [7]; 82.8% in assay [8]; 115% in [9]; 105% in [10]; 96.2% in assay [11]; 74.6% in [12]. In addition, the growth was 97.7% in [13]; 85.3% in assay [14]; 98% in assay [15]; 112% in assay [16]; 86.7% in [17]; 119% in [18]. Moreover, the growth in [19] is 100%.
Consider `O=C(Nc1cccc(C(F)(F)F)c1)c1cncc(C#Cc2cnc3ccc(N4CCOCC4)nn23)c1`, for which the growth in assay [1] was -16.7% (active); in [2] it was 5.68% (active); in [3], -39.9% (active); in assay [4] it was -6.03% (active); in [5] it was -3.92% (active); in [6], 6.2% (active). The growth in assay [7] was -66.9% (active); in assay [8] it was -22.1% (active); in assay [9] it was -87.9% (active); in assay [10], -17.8% (active); in [11], -26.3% (active); in assay [12], -22.3% (active). In addition, the growth is 4.67% (active) in assay [13]; -31.7% (active) in [14]; 27.3% in assay [15]; 3.28% (active) in assay [16]; 6.18% (active) in assay [17]; -87.8% (active) in assay [18]. Besides, the growth in assay [19] is 10.6%; in assay [20], 3.44% (active).
As to `COc1ccc(-c2nc(-c3ccccc3)c(-c3ccccc3)n2-c2ccc(S(=O)(=O)Nc3ncccn3)cc2)cc1OC`, the growth in assay [1] is 53.6%; in assay [2], 96.2%; in [3], 88.5%; in assay [4] it was 74.9%; in [5], 71.8%; in assay [6], 63.7%. Further, the growth in [7] is 65.7%; in assay [8], 83.6%; in assay [9] it was 65.2%; in [10], 92.3%; in assay [11], 108%; in assay [12], 63.6%. Further, the growth in assay [13] is 76.3%; in assay [14], 51.7%; in [15] it was 91.8%; in assay [16], 82.6%; in assay [17], 76.5%; in assay [18], 55%. For the same molecule, the values for the growth in assay [19] and in assay [20] were 69% and 70.5%, respectively.
As for `CN1C(=O)N(C)C2SC(N/N=C/c3ccc(F)cc3)=NC21` (stereo not drawn), the growth in assay [1] is 26.1%; in assay [2], 16.2%; in assay [3], 23.7%; in [4], 43.1%; in assay [5] it was 35.4%; in assay [6], 66.2%. Further, the growth in assay [7] was 26.8%; in assay [8] it was 18.4%; in assay [9], 40%; in [10] it was 63.5%; in assay [11], 26.5%; in assay [12], 77.2%. Also, the growth in assay [13] is 52.5%; in assay [14], 47.7%; in assay [15] it was 72.4%; in assay [16], 60.1%; in [17], 46.3%; in [18], 57.6%. The growth in [19] was 40.3%; in [20] it was 45.4%.
With `O=C(CNc1nc(-c2ccccc2)cs1)Nc1ccc([N+](=O)[O-])cc1`, the growth in assay [1] was -23.5% (active); in assay [2], -44.9% (active); in [3], 87.6%; in assay [4], 38.3%; in assay [5] it was 9.22% (active); in assay [6], 33.7%. Besides, the growth in [7] is -69.3% (active); in assay [8] it was 9.93% (active); in assay [9], -19.5% (active); in [10] it was -6.86% (active); in assay [11] it was 31.1%; in assay [12], 9.52% (active). Also, the growth in assay [13] was 16.9%; in assay [14], -74.3% (active); in [15], -58% (active); in [16] it was -15.8% (active); in assay [17], 7.15% (active); in assay [18], 109%. In addition, the growth in assay [19] was 14.3%; in assay [20] it was 15.7%.
As for `Cc1ccc(-c2nc3ccc(C(=O)N=Nc4c(O)[nH]c5ccc([N+](=O)[O-])cc45)cc3[nH]2)cc1`, the growth in [1] is 104%; in assay [2], 66.6%; in assay [3], 78.4%; in assay [4], 55.4%; in assay [5], 5.86% (active); in assay [6] it was 60.8%. Besides, the growth is 89.3% in assay [7]; 85.6% in [8]; 54.9% in assay [9]; 60.4% in assay [10]; 101% in [11]; 101% in assay [12]. Moreover, the growth was 48.8% in assay [13]; 81.7% in assay [14]; 107% in assay [15]; 97% in assay [16]; 95.9% in assay [17]; 116% in [18]. The growth in assay [19] is 61.2%.
On to `O=C(Cn1nc(-c2ccccc2)ccc1=O)NNC(=S)NC1CCCCC1`, for which the growth in assay [1] was 97.9%; in assay [2] it was 127%; in [3], 96.6%; in assay [4] it was 100%; in assay [5], 102%; in [6] it was 96.4%. For the same molecule, the growth was 100% in assay [7]; 96.2% in assay [8]; 99% in [9]; 108% in [10]; 109% in assay [11]; 98.6% in [12]. Moreover, the growth in assay [13] is 101%; in assay [14], 81.2%; in assay [15], 109%; in [16], 102%; in assay [17], 98.6%; in assay [18] it was 121%. Also, the growth in assay [19] is 103%; in assay [20], 106%.

(Values after PubChem BioAssay (NCI).)
